High-throughput results (PubChem)
This is a sample that favours compounds with a hit; in the whole collection about 2.5% have one here.
p53 mut binder – binders of human mutant p53, primary screen, biochemical, small molecule microarray, anti-GST fluorescence | mutant tumor protein p53 (GST-tagged), Homo sapiens | small molecule microarray binding | calls only | 17,000 compounds, 0.4% hits;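 active = compounds whose four printed spots each glow above background more than chance allows, each with a p-value under 7%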
STAT3 binder – STAT3 binders, primary screen, biochemical, small molecule microarray, single point, set 2; Signal transducer and activator of transcription 3 (Homo sapiens), P40763; His-STAT3 binding, anti-His fluorescence; calls only; 17,000 compounds, 0.2% hits;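 active = compounds whose four printed spots each show fluorescence over background unusually high for their array block, chance value under 7%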
Target sequence (P40763 whole entry, looked up): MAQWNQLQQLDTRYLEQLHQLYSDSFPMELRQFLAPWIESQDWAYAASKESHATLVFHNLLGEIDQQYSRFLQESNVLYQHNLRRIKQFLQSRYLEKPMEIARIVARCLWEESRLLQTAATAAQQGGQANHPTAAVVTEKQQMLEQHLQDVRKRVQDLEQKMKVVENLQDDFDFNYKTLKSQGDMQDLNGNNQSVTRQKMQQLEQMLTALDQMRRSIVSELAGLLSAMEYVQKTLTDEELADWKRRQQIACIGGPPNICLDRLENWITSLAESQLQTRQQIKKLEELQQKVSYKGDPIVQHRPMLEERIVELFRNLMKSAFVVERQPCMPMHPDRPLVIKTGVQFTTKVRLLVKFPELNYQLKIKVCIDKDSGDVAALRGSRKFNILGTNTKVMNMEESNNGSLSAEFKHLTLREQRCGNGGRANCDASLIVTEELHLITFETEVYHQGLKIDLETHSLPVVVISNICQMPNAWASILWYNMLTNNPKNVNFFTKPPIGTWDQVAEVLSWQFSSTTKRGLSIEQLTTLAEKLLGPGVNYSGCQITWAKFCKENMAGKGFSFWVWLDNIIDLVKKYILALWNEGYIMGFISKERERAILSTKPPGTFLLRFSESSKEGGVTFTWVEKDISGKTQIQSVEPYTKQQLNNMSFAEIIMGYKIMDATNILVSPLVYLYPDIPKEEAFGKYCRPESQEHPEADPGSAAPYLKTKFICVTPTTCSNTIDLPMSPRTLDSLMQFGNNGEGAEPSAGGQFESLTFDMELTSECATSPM
c-Myc SMM – binders of human c-Myc, primary screen, biochemical, small molecule microarray, anti-His fluorescence | AID 624141, 2012 | His-c-Myc binding | calls only | 17,000 compounds, 1.5% hits;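 active = spot fluorescence over background with P-value below 7% in all four replicate spots, showing protein binding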
NFkB binder – binders of NF-kB p50 subunit, primary screen, biochemical, small molecule microarray, anti-His fluorescence; Nuclear factor NF-kappa-B p105 subunit (Homo sapiens), P19838; anti-His fluorescence binding; calls only; 17,000 compounds, 1.3% hits; AID 624139, 2012;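 active = spot fluorescence over background significantly raised, with a chance value under 7% in all four replicate spots of the compound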;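 also: probe protein is his-tagged human p50 processed subunit at 1 µg/ml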
Calls only; . = inactive; + = active, no number.

SMILES	p53 mut binder	STAT3 binder	c-Myc SMM	NFkB binder
CCOc1ccc(C)cc1S(=O)(=O)n1nnc2ccccc21	.	.	+	+
C[C@H](CO)N1C[C@H](C)[C@H](CN(C)S(=O)(=O)c2ccccc2)OCCCC[C@H](C)Oc2ccc(N(C)C)cc2C1=O	+	.	.	+
C[C@@H]1CCCCO[C@@H](CN(C)Cc2ccccc2)[C@H](C)CN([C@@H](C)CO)C(=O)c2cc(NC(=O)CCCN(C)C)ccc2O1	.	.	.	.
COc1ccc(Cl)cc1NC(=S)NCCn1cc(Cl)cn1	.	.	+	.
COc1ccc(C(=O)Nc2ccc(Cc3ccc(NC(=O)c4ccc(OC)cc4)c(O)c3)cc2O)cc1	.	.	.	.
C[C@@H]1CN([C@@H](C)CO)C(=O)c2cc(NC(=O)Nc3ccc(C(F)(F)F)cc3)ccc2O[C@@H](C)CCCCO[C@H]1CN(C)Cc1ccc(C(F)(F)F)cc1	.	.	.	+
CCCN(CCC)CC1CCCCN1CCNC(=O)N1c2ccccc2C(=O)Nc2cccnc21 (stereo unspecified)	+	.	.	.
O=C(O)CCNC(=O)c1cncc(Br)c1	.	.	+	.
CC(C)NC(=O)N(C)C[C@@H]1OCCCC[C@H](C)Oc2ccc(NC(=O)Nc3cccc4ccccc34)cc2C(=O)N([C@@H](C)CO)C[C@H]1C	.	.	.	.
O=C(O)CSc1nc2ccccc2n1CC(=O)O	.	.	.	.
COc1c(C(C)C)cc2c(c1O)[C@]13CC[C@H](OC1=O)C(C)(C)C3CC2 (stereo partly specified)	.	.	.	.
C[C@H]1CCCCO[C@H](CN(C)C(=O)CCC(F)(F)F)[C@@H](C)CN([C@@H](C)CO)C(=O)c2cc(NC(=O)c3ccncc3)ccc2O1	.	.	.	.
Cc1cc(S(=O)(=O)NC2CCCCC2)ccc1OCC(=O)O	.	.	+	.
COc1ccc(-c2cc(-c3cccs3)nc(SC(C(=O)O)c3ccccc3)c2C#N)cc1 (stereo unspecified)	.	.	.	.
CCn1c(SCC(=O)Nc2c(C)cc(C)cc2C)nnc1-c1ccccc1C	.	.	.	.
C=C1CCC2(C(=O)OC3OC(CO)C(O)C(O)C3OC3OCC(O)C(O)C3O)CCC3(C)C(=CCC4C5(C)CCC(OC6OC(CO)C(O)C(O)C6O)C(C)(CO)C5CCC43C)C2C1 (stereo unspecified)	.	.	.	.
C[C@@H]1CN([C@@H](C)CO)C(=O)c2cc(NC(=O)c3ccncc3)ccc2O[C@@H](C)CCCCO[C@@H]1CN(C)C(=O)CCC(F)(F)F	.	.	.	+
